Shown are actives, neighbours in structure and some others; about 12% of the full set was active somewhere.
Sfp PPTase inh: Sfp phosphopantetheinyl transferase inhibition | Q9F4F7 | Biochemical Sfp PPTase activity, qHTS | Potency, µM, without a hit: largest response in the series, negative = inhibition, usual class: inhibitors | 310,000 tested, 3.5% active;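 also: the enzyme is Sfp with the accession as filed and its product quenches rhodamine fluorescence; 0% = enzyme reaction without inhibitor and -100% = no enzyme wells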
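Fluorescence-quenching assay with 15 nM Sfp, 5 uM rhodamine-CoA and 12.5 uM BHQ-2-labelled ybbR peptide in pH 7.6 Hepes/MgCl2 buffer. Enzyme was pre-incubated with compound for 15 min at room temperature. Rate was taken from the 30-min fluorescence change (525/598 nm).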
VP16 counter: inhibits Gal4-VP16 luciferase reporter, ROR gamma counter-screen; Drosophila S2 Gal4-VP16 UAS-luciferase, luminescence, 20 h; Potency, µM (highest dose often 53.6 µM), for inactives: top-dose activity, negative = inhibition, usual class: inhibitors; 310,000 tested, 3.5% active; AID 2546;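 also: Gal4-VP16 expression switched on by copper sulfate through the metallothionein promoter; nearly all actives have a fitted effect of over 50% in size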
PLK1 PBD inh: PLK1 (human) polo-box domain binding inhibition | P53350 | Plk1 PBD binding of FITC phosphopeptide, fluorescence polarization | Potency, µM, without a hit: max response, negative = inhibition, most hits filed as inhibitors | 360,000 tested, 2.8% active; also: series mostly up to about 57 µM; nearly all actives have a fitted effect of over 65% in size
ALDH1A1 block: ALDH1A1 (human) enzyme inhibition. P00352. Purified ALDH1A1, NADH fluorescence, propionaldehyde substrate. Potency, µM (top dose mostly 75.3 µM), inactives show top-dose activity, negative = inhibition, actives largely listed as inhibitors. 220,000 tested, 7.3% active. AID 1030; active = well fitted inhibition curve with a large enough effect, not every such curve was filed as active; inconclusive = small, poorly fitted or top-dose-only effect, or another doubt; inactive = no such curve, though single readings can be large or run the other way;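 also: plate controls were no enzyme wells and a reference inhibitor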
RORgamma inh: inhibitors of mouse ROR gamma transcriptional activity; P51450; Drosophila S2 Gal4-RORgamma UAS-luciferase reporter, 20 h; Potency, µM (doses to about 53.6 µM), without a hit: at the top dose activity change, negative = inhibition, usual class: inhibitors; 310,000 tested, 5.4% active; AID 2551; also: nearly all actives have a fitted effect of over 60% in size
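In this cell-based reporter format, copper sulfate (700 uM final) drives Gal4–ROR gamma fusion expression from a metallothionein promoter in Drosophila Schneider cells; compounds preincubated 1 hr, reporter read after 20 hr at ambient temperature.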
An asterisk follows results filed as active; ? = inconclusive; . = not tested or not shown; [ ] = dose if it differs, or a comment. Unless noted, calls follow the shape of the dose curve; as a rule, active = well fitted curve in the direction sought with a large enough effect; inconclusive = small, poorly fitted or top-dose-only effect, or another doubt; inactive = no such curve, though single readings can be large; an effect the other way counts as inactive or inconclusive. Unless noted, % is scaled to controls: 0 for no effect and ±100 for the full control effect; potency is read from the fitted curve at half-maximal effect.

SMILES | Sfp PPTase inh | VP16 counter | PLK1 PBD inh | ALDH1A1 block | RORgamma inh
Cc1ccc(NC(=O)C(C)Sc2nc(=O)cc(N)n2-c2ccccc2)cc1 (centres undefined) | 14.2% | 4.0% | -4.9% | 11.2µM* | 33.8%
CCCCc1c(O)n(-c2ccccc2)[nH]c1=O | -17.7% | 8.2% | . | 0.1% | -13.0%
O=C(c1ccco1)N(Cc1cccc([N+](=O)[O-])c1)c1ccc(Br)cc1 | ? | -8.7% | -18.8% | 22.4µM* | 8.0%
c1ccc2c(c1)c1c3n2CCNC3CCC1 (centres undefined) | 79.4µM* | -14.0% | 1.2% | ? | 9.9%
O=C(Cc1ccc(Cl)cc1)c1c(O)cc(O)cc1O | -15.8% | -20.6% | . | 2.7% | ?
CCC(=O)Nc1nc2ccccc2n1Cc1ccccc1 | 24.1% | 2.24µM* | 0.6% | -3.0% | 0.708µM*
CCOC(=O)C1=C(C)Nc2ncnn2C1c1c[nH]c2ccccc12 (centres undefined) | 9.2% | 0.3% | 1.4% | -16.6% | 10µM*
O=C(O)CCc1c(C(=O)O)[nH]c2cc(Cl)cc(Cl)c12 | 11.0% | -8.0% | . | . | 11.9%
CC1(C)CC(=O)C(N=Nc2ccc(C(F)(F)F)cc2[N+](=O)[O-])=C(O)C1 | -1.9% | ? | 2.6% | 3.55µM* | -34.6%
C=C/C(=C\C)C[C@@H](CC(=O)N[C@@H](CCC(=O)O)CC(=O)O)NC(=O)[C@@H]1CNCC[C@H]1NC(=O)C[C@@H](NC(=O)C[C@H](Cc1ccccc1)NC(=O)[C@@H]1CCCC[C@H]1N)C(C)C | -24.1% | -3.3% | . | 8.4% | 3.7%
COC(=O)[C@]12CCCCC=C1N(CCc1ccc(OC)c(OC)c1)C(=O)[C@H](CC(=O)NCC1CCCCC1)C2 | . | . | -16.0% | . | .
Cc1ccc(C(C)(C)C)c(SCC(=O)Nc2nnc(C)s2)c1 | 18.0% | -17.3% | -14.3% | . | 7.08µM*
Cc1ccc(NC(=S)NNc2ncc(C(F)(F)F)cc2Cl)c(C)c1 | 9.8% | ? | -16.2% | ? | 10µM*
Oc1ccc(Cl)cc1-c1cc(-c2ccccc2Cl)[nH]n1 | 17.0% | 10µM* | -7.0% | 2.6% | 4.47µM*
COC(=O)[C@@]12C[C@@H](CC(=O)N3CCN(C(=O)c4ccco4)CC3)C(=O)N(CCc3ccc(OC)c(OC)c3)C1=CCC(C)(C)C2 | . | . | 2.3% | . | .
CC(Sc1nc(NCc2ccccc2)nc(N2CCOCC2)n1)C(=O)Nc1ccccc1 (centres undefined) | 24.9% | 4.0% | 29.9µM* | 4.8% | -11.8%
O=C(NCc1ccncc1)C1CCCN1S(=O)(=O)c1ccc(Cl)cc1 (centres undefined) | 0.5% | -13.7% | ? | . | 0.631µM*
COc1cccc(/C=N/NC(=O)c2cnccn2)c1O | 25.9% | 2.51µM* | -14.5% | . | 2.24µM*
CS(=O)(=O)N(Cc1nnc(-c2cccs2)o1)c1ccc(Cl)cc1F | 12.1% | 3.2% | 11.9µM* | -10.1% | 59.5%
O=C(Nc1ccc(S(=O)(=O)Nc2ncccn2)cc1)c1ccc(S(=O)(=O)N2CCCC2)cc1 | 12.8% | -5.0% | -7.7% | 25.1µM* | 12.6µM*
CC1(C)Cc2nc3sc4c(=O)n(Cc5ccccc5)cnc4c3cc2CS1 | -22.3% | -16.6% | -9.8% | ? | ?
COc1cc(OC)c2c(c1C(CCN1CCCC(C)C1)c1ccc(N(C)C)cc1)OC(=O)CC2c1ccc(N(C)C)cc1 (centres undefined) | -25.4% | -11.2% | . | . | -3.2%
Oc1ccc2c(c1)c1c3n2CCNC3CCC1 (centres undefined) | 14.7% | -12.2% | -4.0% | . | -3.9%
Cc1ccc2occ(/C=N/NC(=O)c3ccncc3)c(=O)c2c1 | 11.9% | 2.6% | -16.7% | . | -41.7%
COc1cc(/C=C2/C(=O)ON=C2c2ccccc2)ccc1O | 50.1µM* | -89.0% | ? | ? | -14.6%[10 µM]
O=C(Oc1c(Br)cc(C(=S)N2CCOCC2)cc1Br)c1ccc(Cl)cc1 | -68.5% | ? | 6.7µM* | 6.31µM* | ?
CCCC(=O)NC(c1cccc([N+](=O)[O-])c1)c1ccc2cccnc2c1O (centres undefined) | . | . | 0.8% | . | .
O[C@@H](c1cc(-c2ccc(Cl)cc2)nc2ccccc12)C1CCCCN1 (some centres undefined) | . | . | . | 2.8%[13.5 µM] | .
O[C@@H](c1cc(-c2ccccc2)nc2c1ccc1ccccc12)C1CCCCN1 (some centres undefined) | . | . | . | 0.1%[13.5 µM] | .
